Our source for the inhibition values is PubChem BioAssay AID1438 (Sanford-Burnham Center for Chemical Genomics, 2008).

The campaign covered roughly 2,200 compounds. About 45 (2%) were called active. These entries were drawn from the full list. Results with a measured potency or affinity are listed apart. A number with no mark means an inactive call. How the calls were made is not given here.

The target of this test is Runt-related transcription factor 1 (Homo sapiens) + Core-binding factor subunit beta (Homo sapiens) (UniProt Q01196+Q13951). Description: Runt domain/CBFb-SMMHC interaction disruptors – biochemical, TR-FRET (AID 1438). As to conditions: at 20 µM, stronger effect = higher value.
Sequence of Runt-related transcription factor 1 (Homo sapiens) + Core-binding factor subunit beta (Homo sapiens) (Q01196 whole entry, looked up, the tested form may be a part): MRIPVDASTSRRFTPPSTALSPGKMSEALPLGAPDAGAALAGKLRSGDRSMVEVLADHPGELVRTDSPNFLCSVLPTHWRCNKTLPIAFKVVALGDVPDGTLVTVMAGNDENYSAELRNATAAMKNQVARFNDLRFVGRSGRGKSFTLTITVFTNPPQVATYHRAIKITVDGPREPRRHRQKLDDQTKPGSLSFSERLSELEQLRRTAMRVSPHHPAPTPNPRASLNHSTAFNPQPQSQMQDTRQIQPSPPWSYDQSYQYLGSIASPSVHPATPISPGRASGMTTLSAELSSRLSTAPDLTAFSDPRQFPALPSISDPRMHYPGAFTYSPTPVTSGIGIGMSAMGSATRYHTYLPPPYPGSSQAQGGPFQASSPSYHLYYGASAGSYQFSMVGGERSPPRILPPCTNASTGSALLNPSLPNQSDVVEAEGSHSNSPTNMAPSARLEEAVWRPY
Sequence of Runt-related transcription factor 1 (Homo sapiens) + Core-binding factor subunit beta (Homo sapiens) (Q13951 whole entry, looked up, the tested form may be a part): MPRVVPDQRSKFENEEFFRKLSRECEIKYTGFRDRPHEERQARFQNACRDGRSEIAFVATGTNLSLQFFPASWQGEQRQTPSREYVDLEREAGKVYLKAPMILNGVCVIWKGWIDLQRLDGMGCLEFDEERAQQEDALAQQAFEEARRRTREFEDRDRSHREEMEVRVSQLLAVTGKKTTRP
Turning to `CCOC(=O)c1sc(-c2ccc(Cl)cc2)nc1O`, the inhibition (usually the drop in the measured response relative to a control, in per cent) was -7.6%.

For `CCCn1c(=N)c(C(=O)NC2CCCC2)cc2c(=O)n3cccc(C)c3nc21`, the inhibition was 2.5%.

Consider `c1ccn2c(c1)nc1c2nc2ccccn21`, for which the inhibition was 8.5%.

Regarding `O=C(Cc1nc2ccccc2s1)c1ccc(O)cc1O`, the inhibition was 15.1%.

As to `O=C(Cn1c2ccccc2c(=O)c2ccccc21)N/N=C/c1ccc(N2CCCC2)c([N+](=O)[O-])c1`, the inhibition is 10.6%.

`CCCOc1c(Br)cc(C2C3=C(CCCC3=O)N(C)C3=C2C(=O)CCC3)cc1OC`: the inhibition is 41.4%.

Regarding `NS(=O)(=O)c1ccc(NC(=O)COC(=O)c2c3c(nc4ccccc24)/C(=C\c2ccc4c(c2)OCO4)CCC3)cc1`, the inhibition was -24.4%.

`Cc1ccccc1C(=O)N=c1c(C#N)cc2c(=O)n3cccc(C)c3nc2n1Cc1ccco1`: the inhibition was 47%.

Consider `Cc1ccc(CNC(=O)c2cc3c(=O)n4ccccc4nc3n(CC3CCCO3)c2=N)cc1` (configuration not stated), for which the inhibition was 36.3%.

For the compound `CCOC(=O)c1c(NC(=O)CSc2ncccn2)sc2c1CCN(Cc1ccccc1)C2`, the inhibition was -5.3%.

Turning to `CC(=O)N=c1c(C#N)cc2c(=O)n3cccc(C)c3nc2n1CCCOC(C)C`, the inhibition is -10.3%.

For `CCCn1c(=NC(=O)c2c(-c3c(F)cccc3Cl)noc2C)c(C(=O)OCC)cc2c(=O)n3ccccc3nc21`, the inhibition was -16.8%.

For the compound `CC(C)OC(=O)CC(=O)CSc1nc2c(cc1C#N)CCCCCC2`, the inhibition is 38.5%.

As for `CNS(=O)(=O)c1ccc2nc(NC(=O)c3ccc(N4C(=O)CCC4=O)cc3)sc2c1`, the inhibition was -3.6%.

For the compound `CCc1cc2c(COC(=O)c3c(C)noc3C)cc(=O)oc2cc1O`, the inhibition was -33.2%.

For the compound `Cc1ccc(S(=O)(=O)c2cc3c(=O)n4cccc(C)c4nc3n(Cc3ccco3)c2=N)cc1C`, the inhibition is 47.5%.

As for `Cc1ccccc1-n1c(=O)c(C#N)cc2c(=O)n3ccccc3nc21`, the inhibition was 23.6%.

In the case of `Cc1nc2[nH]c(=O)c3c(n2n1)NC1=C(C(=O)CC(C)(C)C1)C3c1ccc(F)cc1` (configuration not stated), the inhibition is 46.7%.

Take `CCc1nnc(NS(=O)(=O)c2ccc(N/C=C/C(=O)c3ccc(OC)cc3)cc2)s1`: the inhibition was -1.7%.

In the case of `O=C(c1ccccc1)c1cc2ccc(O)cc2oc1=O`, the inhibition was -8.4%.

On to `O=C(Nc1nccs1)c1ccccc1N=Cc1ccccc1`, for which the inhibition was 49.3%.

As to `Cc1ccc(C2C=C(c3ccccc3)Nc3nc(N4C(=O)CCC4=O)nn32)cc1` (configuration not stated), the inhibition was -11.2%.

For `O=C(O)c1c2c(nc3ccccc13)/C(=C/c1ccc(O)cc1)CC2`, the inhibition is -6.6%.

As for `CC(C)OCCCn1c(=N)c(C(N)=S)cc2c(=O)n3ccccc3nc21`, the inhibition was 49.7%.

As for `Cc1ccccc1OCCn1cc(/C=C(\C#N)C(=O)NCc2ccco2)c2ccccc21`, the inhibition is 20.8%.

`Cn1c(=N)c(S(=O)(=O)c2ccc(F)cc2)cc2c(=O)n3ccccc3nc21`: the inhibition is 47.6%.

Turning to `COc1ccccc1NC(=O)c1cc2ccc(O)cc2o/c1=N\O`, the inhibition was -13.2%.

In the case of `O=C(Nc1nc2c(s1)CN(Cc1ccccc1)CC2)C1CCC1`, the inhibition is 43%.

On to `CCCNC(=O)Cn1sc2nc(C)cc(C)c2c1=O`, for which the inhibition is -3.9%.

`CCN(CC)c1ccc2cc(C(=O)Nc3cccnc3N3CCOCC3)c(=O)oc2c1`: the inhibition is -26.6%.

For the compound `O=C1C=CC(=O)N1c1cccc(-c2ccccc2)c1`, the inhibition was -6.3%.

On to `COc1cccc(C(=O)Nc2nc3c(s2)CN(C)CC3)c1`, for which the inhibition is -21%.

Take `CN(C)c1nc(-c2cccs2)cc(C(F)(F)F)c1C#N`: the inhibition was -6.2%.

On to `O=C(Cc1c2ccccc2nc2ccccc12)c1ccccc1`, for which the inhibition is 48.7%.

`COc1cc(/C=C(\C#N)C(=O)Nc2cccc3ncccc23)cc(OC)c1OC`: the inhibition was 18.6%.

`COc1ccc(OC)c(N=c2ssnc2Cl)c1`: the inhibition is -11.1%.

With `COc1ccc(N2C3=C(C(=O)CC(C)(C)C3)C(c3cnn(C)c3)C3=C2CC(C)(C)CC3=O)cc1`, the inhibition is -7.6%.

`CC(=O)N=c1c(C#N)cc2c(=O)n3ccccc3nc2n1CCCOC(C)C`: the inhibition is 7.1%.

`COc1cc2cc(C(=O)N3CCN(Cc4ccc5c(c4)OCO5)CC3)c(=O)oc2cc1OC`: the inhibition was -6.8%.

`Cc1cccn2c(=O)c(/C=C(\C#N)C(N)=O)c(Oc3ccccc3)nc12`: the inhibition is -15.3%.

Consider `Cc1c(O)ccc2c3c(c(=O)oc12)CCC(C)C3` (configuration not stated), for which the inhibition is 19.7%.

With `Cc1nc2c(c(=O)n1Cc1ccco1)c1nc3ccccc3nc1n2Cc1ccccc1`, the inhibition is 80.9% (active).

For the compound `COC(=O)C1=CN(CC2CCCO2)C=C(C(=O)OC)C1c1ccccc1C(F)(F)F` (configuration not stated), the inhibition was 45.6%.

Take `c1ccc(-c2nc(N3CCCCC3)nc3ccccc23)cc1`: the inhibition was 25.8%.

As to `CC(=O)N(C)/C=C1\Sc2ccccc2C1=O`, the inhibition is 6.4%.

On to `CC(=O)N=c1c(C#N)cc2c(=O)n3ccccc3nc2n1Cc1ccccc1`, for which the inhibition was 47.4%.

Take `Cc1c2c(n3c(nc4ccccc43)c1C#N)N(CCN(C)C)CC2`: the inhibition was -12.2%.

`CNC(=O)c1cc2c(ccc3ccccc32)oc1=N`: the inhibition is 2.9%.

On to `CSc1nc(NCCCO)c2c3c(sc2n1)CN(C)CC3`, for which the inhibition was -10.5%.

On to `CCOC(=O)c1cc2ccc(OC)cc2oc1=O`, for which the inhibition was -9.7%.

Take `CCCCNC(=O)c1cc2c(=O)n3cccc(C)c3nc2n(Cc2ccccc2)c1=N`: the inhibition is 33.9%.

Consider `Cc1ccc(C(=O)c2sc3nc4c(cc3c2N)CCC4)cc1`, for which the inhibition was 13.7%.

Turning to `O=C(Cn1c2ccccc2c(=O)c2ccccc21)Nc1ccccc1F`, the inhibition was -15.4%.

Turning to `CC(C)N1CCc2c(sc(NC(=S)NC(=O)c3ccccc3)c2C#N)C1`, the inhibition is 21.2%.

Consider `COc1nc(N)c(S(=O)(=O)c2ccccc2)cc1C#N`, for which the inhibition is 8.9%.

`COCCCNC(=S)NCCCNc1nc2cc(C)cc(C)c2cc1C#N`: the inhibition is -6.6%.

As for `COCCCNC(=O)c1cc2c(=O)n3cc(C)ccc3nc2nc1NCC1CCCO1` (configuration not stated), the inhibition is -2.6%.
